Screens (PubChem BioAssay)
GLP1R ag: qHTS of GLP-1 Receptor Agonists; AID 624172, 2012; Potency, µM (top dose mostly 45.6 µM), inactives show top-dose activation, usual class: activators; 0.007% of 380,000 active; HEK293 GLP-1R CRE-luciferase, luminescence, 4-6 h; cells express a hypersensitive GLP-1R form; Glucagon-like peptide 1 receptor (Homo sapiens), P43220; note: % of control where 0% means no effect
Target sequence (P43220 whole entry, looked up): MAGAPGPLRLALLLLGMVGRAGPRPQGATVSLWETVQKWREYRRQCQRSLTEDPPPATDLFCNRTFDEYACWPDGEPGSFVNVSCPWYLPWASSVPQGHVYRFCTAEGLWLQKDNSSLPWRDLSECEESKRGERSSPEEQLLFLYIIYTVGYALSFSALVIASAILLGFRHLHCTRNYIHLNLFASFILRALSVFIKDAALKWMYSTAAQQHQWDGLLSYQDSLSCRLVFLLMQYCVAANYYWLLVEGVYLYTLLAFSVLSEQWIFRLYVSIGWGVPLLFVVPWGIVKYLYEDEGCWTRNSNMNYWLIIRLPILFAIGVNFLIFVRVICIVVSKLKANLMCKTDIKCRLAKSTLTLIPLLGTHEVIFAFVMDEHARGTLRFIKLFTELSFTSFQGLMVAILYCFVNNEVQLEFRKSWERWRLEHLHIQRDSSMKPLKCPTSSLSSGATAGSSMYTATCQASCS
a7 integrin act: qHTS for Activators of Integrin-Mediated Alleviation for Muscular Dystrophy. AID 624291, 2012. Potency, µM (doses to about 38.3 µM), for inactives: at the highest dose activation, actives largely listed as activators. alpha7betagal myoblasts, beta-gal FDG fluorescence, 48 h. 0.064% of 350,000 active;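 note: 100% = response of the positive control SU9516; nearly all actives have a fitted effect of over 60% in size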
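Alpha7betagal+/- myoblasts (passage 13) were plated 16-24 hr, then exposed to compounds (1:260 dilution of DMSO stock) for 48 hours at 37C. After MPER lysis, β-galactosidase reporter activity was read as FDG fluorescence (ex 480/em 540) after 30 minutes.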
BRCA1 expr up: qHTS Assay to Identify Small Molecule Activators of BRCA1 Expression; Potency, µM (series often up to 46.1 µM), for inactives: at the highest dose activation, hits mostly activators; 1.1% of 380,000 active; AID 624202, 2012; MCF7-BRCA1-FFLuc reporter, luminescence, 48 h; response scale: scaled: vehicle 0%, 10 µM genistein 100%; note: nearly all actives have a fitted effect of over 80% in size
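Luminescence from a BRCA1-driven firefly luciferase in MCF7 cells was the read-out, taken 15 min after substrate addition following 48 h compound exposure at 37 °C. Data were normalized to a 10 microM genistein control and DMSO vehicle.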
GLP1R inv ag: qHTS of GLP-1 Receptor Inverse Agonists (Inhibition Mode). Glucagon-like peptide 1 receptor (Homo sapiens), P43220. HEK293 GLP-1R CRE-luciferase, luminescence, 24 h; GLP-1R form is constitutively active. Potency, µM (series often up to 38.3 µM), for inactives: at the highest dose activity change, negative = inhibition, hits mostly inhibitors. 1.6% of 410,000 active. AID 624417, 2012; note: % is set by controls: 0 for no effect and ±100 for the full control effect; nearly all actives have a fitted effect of over 55% in size
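Constitutively active GLP-1R drives a cAMP-responsive luciferase in stably transfected HEK293 cells; test compounds are added after overnight (12 h) attachment and left 24 hr, and signal loss in luminescence marks inhibition.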
GLP1R cytotox: qHTS of GLP-1 Receptor Inverse Agonists: Cytotox Screen; HEK293 cAMP-luciferase reporter cells, luminescence, 24 h; Potency, µM (titrated, usually from 38.3 µM), inactives show at the top dose activity change, negative = inhibition, usual class: inhibitors; 0.13% of 410,000 active;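 note: loss of luciferase light is scored as toxicity; % is set by controls: 0 for no effect and ±100 for the full control effect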
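Step one: seed cells (200 cells/uL, DMEM with 10% Nu serum, 1% pen-strep). Step two: 12-hour incubation at 37 deg C. Step three: pin 23 nL compound, incubate 24 hr. Step four: add luciferase reagent, read luminescence 12 min later.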
Starred values were filed as active, the others as inactive; ? = inconclusive; / = no result given. Only some compounds are listed: those with a hit (about 2.7% of all), similar ones and a draw of the others. Calls come from the whole dose curve; as a rule, active = well fitted curve in the direction sought with a large enough effect; inconclusive = small, poorly fitted or top-dose-only effect, or another doubt; inactive = no such curve, though single readings can be large; an effect the other way counts as inactive or inconclusive. Potency is the fitted concentration of half-maximal effect.

SMILES	GLP1R ag	a7 integrin act	BRCA1 expr up	GLP1R inv ag	GLP1R cytotox
O=C(COC(=O)/C=C/c1ccccc1)Nc1ccc(Cl)cn1	-11%	-19%	-5%	9%	13%
COc1ccc(NS(=O)(=O)c2ccc(-n3cccn3)cc2)cc1OC	/	/	/	-18%	-8%
NNC(=O)c1cccc(COc2ccc3c(c2)CCC3)c1	-6%	-8%	?	1.1µM*	-9%
COc1ccc2nc3c(cc2c1)c(NC(=O)c1cccs1)nn3CC(C)C	-22%	-35%	-6%	8.9µM*	156%
C[C@@H]1CN([C@@H](C)CO)C(=O)Cc2cc(NC(=O)Nc3ccc(C(F)(F)F)cc3)ccc2O[C@@H]1CN(C)S(=O)(=O)c1ccc(Cl)cc1	-5%	-43%	-53%	5.6µM*	?
O=C1C(Cl)=C(NCCCN2CCOCC2)C(=O)N1CCc1ccccc1	-6%	-34%	2%	-17%	6%
CCN1CCN(CCNC(=O)c2ccc3c(c2)N(Cc2ccc(F)cc2)C(=O)/C(=C/c2ccccc2)S3)CC1	0%	-76%	-44%	10µM*	?
COc1ccc(N2CC(NC(=O)C3CC3)CC2=O)cc1OC (configuration not stated)	0%	/	6%	7%	2%
Cc1ccc(CNc2ncnc3c2c(-c2ccccc2)cn3-c2ccccc2)cc1	/	/	/	?	2%
O=[N+]([O-])c1ccc(C2CCCC/C2=N\OCc2cccc(F)c2)c([N+](=O)[O-])c1 (configuration not stated)	-4%	-26%	-51%	10µM*	21%
CCN(CC)S(=O)(=O)c1ccc(NC(=O)NCc2noc3ccc(C)cc23)cc1	/	/	/	10µM*	-30%
Cc1noc(C)c1COc1cccc(C(=O)OCCOc2ccc(F)cc2)c1	11%	5%	14%	10µM*	18%
CCCc1cc(C(=O)N2CCCC(Cc3cccc(Cl)c3)(C(=O)OCC)C2)n(C)n1 (configuration not stated)	6%	-50%	30%	11µM*	-10%
CCOC(=O)c1noc2ncn(CC(=O)Nc3cccc(C(F)(F)F)c3)c(=O)c12	4%	/	-8%	0%	-2%
CC(=O)c1ccc(NC(=O)CSc2nc(-c3ccccc3C)nc3c2c(=O)n(C)c(=O)n3C)cc1	/	/	/	12%	-1%
CC(=O)Oc1ccc2occ(C(=O)c3ccccc3)c2c1	12%	6%	7.1µM*	?	-4%
CCCc1nc2ccccc2c(=O)n1/N=C/c1ccccc1O	8%	-5%	-95%	4.5µM*	-4%
CC1(C(=O)NCc2ccco2)Cc2c(-c3cccc(C(F)(F)F)c3)ccnc2O1 (configuration not stated)	16%	/	-52%	2.2µM*	?
O=C(O)CN=C(NS(=O)(=O)c1ccc(Cl)cc1)c1ccc(F)cc1	-4%	13%	2%	-5%	-2%
CCCCN=C1NN=C(c2ccc(C)c(C)c2)CS1	7%	-14%	?	?	?
COc1ccc2oc(C(=O)N(C)CCOc3ccccc3)c(C)c2c1	4%	-8%	11µM*	?	15%
CCn1c(NCc2cc(Br)ccc2NS(=O)(=O)c2ccc(C)cc2)nc2ccccc21	-32%	5%	-87%	11µM*	-30%
COc1ccc(C(=S)N2CCC(C(N)=O)CC2)cc1Br	9%	-20%	12%	7%	-6%
Oc1[nH]c2c(Cl)cc(Cl)cc2c1N=NC(=S)NCC1CCCO1 (configuration not stated)	11%	7%	-59%	?	4µM*
Cc1c(/C=N/Nc2ccc(F)cc2)c(O)n(C)c(=O)c1C#N	-5%	7.1µM*	-39%	1%	-16%
O=C(CN1C(=O)COc2ccc(S(=O)(=O)NC3CCCC3)cc21)NCc1ccccc1Cl	/	/	/	-27%	-5%
O=C1c2cc(S(=O)(=O)N3CCOCC3)ccc2-c2ccc(S(=O)(=O)N3CCOCC3)cc21	/	/	-1%	/	/
